About 79,000 compounds went through this panel and 15% of them were active in at least one assay; those are over-represented in the sample as a whole. A number with no mark means an inactive call. Active and inactive are the calls of the source. Cut-off read from the data, not from the text of the source: active = growth inhibition above about 70%; inactive = the rest.
Assays:
[1] = NCI Yeast Anticancer Drug Screen. Data for the rad50 strain (AID 155);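 note: 0% = growth of vehicle-only cultures of the same strain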; settings: S. cerevisiae rad50 strain growth inhibition; at 50.0 µM; hits give high values
Outline: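 Cells are treated with compound, grown, and their growth is then scored against vehicle-only cultures of the same repair-deficient yeast strain.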

[2] = NCI Yeast Anticancer Drug Screen. Data for the mec2-1 strain (AID 157); settings: S. cerevisiae mec2-1 strain, at 50.0 µM, hits give high values
Outline: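 mec2-1 yeast strain, carrying an alteration in DNA damage repair or cell cycle control, was exposed to compounds; growth inhibition was measured relative to vehicle-treated controls.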

[3] = NCI Yeast Anticancer Drug Screen. Data for the sgs1 mgt1 strain (AID 161);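 note: 0% = growth of cultures given vehicle only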; settings: S. cerevisiae sgs1 mgt1 strain, at 50.0 µM, hits give high values
Outline: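 Compounds are added to genetically altered yeast, and growth is compared with cultures given vehicle alone to give percent inhibition.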

[4] = NCI Yeast Anticancer Drug Screen. Data for the cln2 rad14 strain (AID 165);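 note: 0% = growth equal to vehicle treated cultures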; settings: S. cerevisiae cln2 rad14 strain, at 50.0 µM, hits give high values
Outline: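 Yeast carrying cln2 and rad14 alterations (cell cycle control and DNA damage repair) were exposed to compounds. Growth inhibition was measured against vehicle-treated controls.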

[5] = NCI Yeast Anticancer Drug Screen. Data for the bub3 strain (AID 167); settings: S. cerevisiae bub3 mutant strain, at 50.0 µM, hits give high values
Outline: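 Part of a panel of yeast mutants defective in DNA damage repair or cell cycle regulation. Each strain is grown with compound, and inhibition is calculated relative to solvent-treated cultures.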

[6] = NCI Yeast Anticancer Drug Screen. Data for the mlh1 rad18 strain (AID 175); settings: S. cerevisiae mlh1 rad18 strain growth inhibition; at 50.0 µM; hits give high values
Outline: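 Growth inhibition of the yeast strain was measured after compound exposure and expressed relative to vehicle-treated controls. The strain carries defined defects in DNA damage repair.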

SMILES | growth inhibition [1] | growth inhibition [2] | growth inhibition [3] | growth inhibition [4] | growth inhibition [5] | growth inhibition [6]
CCn1nc(C)c2c1C(=O)NCC(=O)N2 | -34.1% | -44.6% | -26.9% | -10.4% | -17.6% | -2.3%
CSCCC(NCc1c(O)ccc2ccc(=O)oc12)C(=O)O (configuration not stated) | -35.6% | -9.1% | -27.9% | 7.45% | 0.95% | -38%
CCOC(=O)/C(C#N)=C/c1cccc(Cl)c1 | 28.6% | 30% | 38.9% | 13.3% | 13.4% | 44%
O=c1[nH]c(Nc2cccc(Br)c2)nc2nc[nH]c12 | -53.2% | -8.65% | -23.9% | -45.4% | -5.9% | -37.5%
O=C(Oc1c(Cl)c(Cl)c(Cl)c(Cl)c1Cl)Oc1c(Cl)c(Cl)c(Cl)c(Cl)c1Cl | -13.7% | -8.25% | 19.1% | -15.1% | 12.8% | 3.4%
CCOC(=O)NC(=S)Nc1nonc1-c1ccccc1 | 1.35% | 2% | 36% | -9.65% | 15.6% | 26.2%
N#CC(C(N)=O)C(CC(=O)c1ccccc1)c1ccccc1 (configuration not stated) | -7.65% | -3.1% | 13.3% | 15.9% | 19.2% | -2.05%
CCCCCc1c2c(c(CCCCC)c3c1-c1cccc4cccc-3c14)-c1ccc(C)cc1C2 | -29.7% | -9.95% | -30.9% | -18.1% | -0.3% | -19.4%
Cc1ccc2c(c1)C(=O)C1(C2)Cc2ccc(C)cc2C1=O | -53% | -45.9% | 4.05% | -3.45% | 5.45% | -24.9%
COc1ccc(OC)c(/C=C/C(=O)NC(CO)CSCSC)c1 (configuration not stated) | -0.35% | 4.75% | -3.9% | -10.8% | 21.5% | -24.4%
COC1/C=C\OC2(C)Oc3c(C)c(O)c4c(O)c(c5c(c4c3C2=O)NC2(CCN(C)CC2)N=5)=NC(=O)/C(C)=C\C=C\C(C)C(O)C(C)C(O)C(C)C(OC(C)=O)C1C (configuration not stated) | 2.85% | 3% | -1% | 10.3% | 7% | 3.25%
O=C(Oc1ccc2c(c1)CCN2C(=O)c1cc2c(cc1[N+](=O)[O-])OCO2)c1ccc2c(c1)OCO2 | 17.4% | 7.2% | -2.3% | 5.7% | -4.8% | 11.2%
CC(=O)C(CCCCCCCCCCC(C(C)=O)C(C)=O)C(C)=O | -9.3% | -2.75% | -5.05% | -38.6% | -6% | -10.2%
CCOC(=O)C(=O)Nc1ccccc1CC | -3% | 2.9% | -12.3% | -33.5% | 11.2% | -3.35%
CCOc1cc2c(cc1Cc1ccc3c(c1)OCO3)OCO2 | -8.15% | -11.8% | -5.6% | -12.1% | 4.35% | 1.3%
O=C(O)c1cnc2cccc([N+](=O)[O-])c2c1 | 2.5% | 10.7% | 0.2% | -50.5% | -22.2% | 11.4%
C=CCCCN(c1ccc(C(=O)OCC)cc1)S(=O)(=O)c1ccc(C)cc1 | 28.3% | -11.4% | 12.1% | 12.7% | -6.1% | 4.2%
CC1(C)Oc2ccc3ccccc3c2C(c2ccc(O)cc2)=C1c1ccccc1 | -51.5% | -11% | 5.2% | 7.75% | -3.1% | -20.6%
O=C1/C(=C/c2cccc3ccccc23)Cc2ccccc21 | -6.55% | -25.6% | -11.6% | -5.65% | 18.1% | 7.7%

SMILES | growth inhibition [1] | growth inhibition [2] | growth inhibition [3] | growth inhibition [4] | growth inhibition [5] | growth inhibition [6]
O=S(CCCl)c1ccccc1 (configuration not stated) | -8.3% | -13.2% | 3.35% | 10.4% | -7.05% | 4.9%
S=c1sc2c(Cl)ncnc2n1-c1ccccc1 | 1.55% | 24.4% | 13.2% | 11.8% | 9.7% | 5.6%
CN(CCNC(=O)NCCCCCCNC(=O)NCCN(C)c1ccccc1)c1ccccc1 | -6% | -44% | -6.7% | -33.2% | 3.45% | -5.05%
CC12C(=O)OC3CCC1CC32 (configuration not stated) | 10.8% | 7.1% | -5.85% | -26.6% | 6.65% | 2.95%
Cc1cc(C)c(C)c(CN)c1C | -20% | -5.85% | -9.35% | 7.8% | 13.7% | -3%
COC(=O)c1nc(SC)[nH]c1CC(N)=O | 43.5% | 22.4% | 20.5% | -22.8% | 32.7% | -15.2%
C=C1C(=O)OC2/C=C(\C)CC(O)/C=C(/CO)CC(OC(=O)/C(C)=C/C)C12 (configuration not stated) | -4.5% | -33.6% | -6.55% | -1.9% | -1.65% | -58.5%
COC(=O)c1c(C=O)cccc1[N+](=O)[O-] | 22.7% | -0.05% | 1.75% | 0.7% | -14.1% | 15.2%
O=C(CC1(O)C(=O)Nc2ccccc21)c1ccc(O)cc1O (configuration not stated) | 13.2% | 15.4% | 12.1% | 26.4% | 14.3% | 18.6%
Oc1ccccc1-c1cc(-c2ccccc2)nc(NCCCCCCNc2nc(-c3ccccc3)cc(-c3ccccc3O)n2)n1 | 9.85% | 3.9% | -12.1% | -24.2% | -6.4% | 11.2%
O=[N+]([O-])c1ccc2nc[nH]c2c1 | 48.8% | 4.9% | -6.4% | 25.5% | -0.2% | 43.1%
O=C(/C=C/c1ccc(O)cc1)NCCc1c[nH]c2ccc(O)cc12 | 0.75% | -10% | 10% | 8.35% | -3.7% | 7.75%
CC(=O)[C@H]1CC[C@H]2[C@@H]3CC=C4C=CCC[C@]4(C)[C@H]3CC[C@]12C | -6.3% | 1% | -3.55% | -58.5% | 8.4% | 6.7%
CCCC/C(C)=N/NC(N)=S | 2.3% | -4.3% | -4.3% | -2.65% | -15.9% | 1.9%
O=C(O)c1ccc(Cl)c(N=C/C=C/c2ccccc2)c1 | 1.85% | -37.5% | 6.6% | -15.3% | 3.45% | -6.9%
Nc1nc2c(c(-c3nc(N)nc4c3CCC4)n1)CCC2 | 9.7% | 15.4% | 11.6% | 7% | -1.75% | 10.8%
O=C(O)c1cc(Cl)ccc1-c1ccc(Cl)cc1C(=O)Nc1ccc2c(c1)Cc1ccccc1-2 | 91.3% (active) | 89.7% (active) | 94.6% (active) | 87.8% (active) | 85.3% (active) | 94.9% (active)
Cc1ccccc1NC(=O)NNc1ccccc1 | 17% | -0.65% | 7.35% | 10.7% | -2.9% | 3.85%

Reference: PubChem BioAssay (NCI)
